# PubChem BioAssay AID1159580 (chemical genetic matrix, 2015)
# The campaign covered roughly 5,500 compounds. About 2,000 (36%) were called active. About 18% were inconclusive and are not listed. The list shows a part of the results. Values without a mark were called inactive. Cut-off read from the data, not from the text of the source: active = normalized growth mostly below about 0.91 (no sharp cut-off); inconclusive = no clear call, values can overlap the other calls; inactive = mostly above about 0.92.
# Experiment: chemical genetic growth profiling, strain panel (AID 1159580);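 note: tested at 20 µM; growth read once vehicle control cultures reached saturation at 30 °C; 1 = growth at the plate median or of vehicle wells; lower values mean less growth of the strain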
# Settings: growth OD
compound,measurement,setting,value
COc1c(C(C)C)oc2cc3oc(=O)ccc3cc12,normalized growth,"S. cerevisiae deletion strains, locus YBR021W, strain FUR4, active compounds read low",0.915
same,normalized growth,"S. cerevisiae deletion strains, locus YBR229C, strain ROT2, active compounds read low",0.987
same,normalized growth,"S. cerevisiae deletion strains, locus YCL029C, strain bik1, active compounds read low",0.839 (active)
same,normalized growth,"S. cerevisiae deletion strains, locus YDL035C, strain GPR1, active compounds read low",0.749 (active)
same,normalized growth,"S. cerevisiae deletion strains, locus YDL074C, strain BRE1, active compounds read low",0.721 (active)
same,normalized growth,"S. cerevisiae deletion strains, locus YDL101C, strain DUN1, active compounds read low",0.918
same,normalized growth,"S. cerevisiae deletion strains, locus YDL185W, strain tfp1, active compounds read low",0.933
same,normalized growth,"S. cerevisiae deletion strains, locus YDL192W, strain arf1, active compounds read low",0.894 (active)
same,normalized growth,"S. cerevisiae deletion strains, locus YDR101C, strain arx1, active compounds read low",0.929
same,normalized growth,"S. cerevisiae deletion strains, locus YDR162C, strain NBP2, active compounds read low",0.826 (active)
same,normalized growth,"S. cerevisiae deletion strains, locus YDR318W, strain mcm21, active compounds read low",0.89 (active)
same,normalized growth,"S. cerevisiae deletion strains, locus YDR388W, active compounds read low",0.935
same,normalized growth,"S. cerevisiae deletion strains, locus YDR502C, strain sam2, active compounds read low",0.873 (active)
same,normalized growth,"S. cerevisiae deletion strains, locus YEL061C, strain CIN8, active compounds read low",0.933
same,normalized growth,"S. cerevisiae deletion strains, locus YER110C, active compounds read low",0.914
same,normalized growth,"S. cerevisiae deletion strains, locus YER155C, strain BEM2, active compounds read low",0.972
same,normalized growth,"S. cerevisiae deletion strains, locus YER167W, strain BCK2, active compounds read low",0.921
same,normalized growth,"S. cerevisiae deletion strains, locus YGL078C, strain dbp3, active compounds read low",0.911 (active)
same,normalized growth,"S. cerevisiae deletion strains, locus YGL086W, strain mad1, active compounds read low",0.883 (active)
same,normalized growth,"S. cerevisiae deletion strains, locus YGL248W, strain PDE1, active compounds read low",0.869 (active)
same,normalized growth,"S. cerevisiae deletion strains, locus YGR135W, strain pre9, active compounds read low",0.779 (active)
same,normalized growth,"S. cerevisiae deletion strains, locus YGR252W, strain gcn5, active compounds read low",0.55 (active)
same,normalized growth,"S. cerevisiae deletion strains, locus YHR030C, strain SLT2, active compounds read low",0.885 (active)
same,normalized growth,"S. cerevisiae deletion strains, locus YHR079C, strain IRE1 (second series), active compounds read low",0.954
same,normalized growth,"S. cerevisiae deletion strains, locus YHR094C, strain hxt1, active compounds read low",0.967
same,normalized growth,"S. cerevisiae deletion strains, locus YHR129C, strain ARP1, active compounds read low",0.901 (active)
same,normalized growth,"S. cerevisiae deletion strains, locus YHR200W, strain rpn10, active compounds read low",0.915 (active)
same,normalized growth,"S. cerevisiae deletion strains, locus YIL066C, strain RNR3, active compounds read low",0.801 (active)
same,normalized growth,"S. cerevisiae deletion strains, locus YIL073C, strain SPO22, active compounds read low",0.838
same,normalized growth,"S. cerevisiae deletion strains, locus YIL125W, strain kgd1, active compounds read low",0.971
same,normalized growth,"S. cerevisiae deletion strains, locus YIR030C, strain dcg1, active compounds read low",0.941
same,normalized growth,"S. cerevisiae deletion strains, locus YJL095W, strain BCK1, active compounds read low",0.722 (active)
same,normalized growth,"S. cerevisiae deletion strains, locus YJL134W, strain LCB3, active compounds read low",0.983
same,normalized growth,"S. cerevisiae deletion strains, locus YJL168C, strain set2, active compounds read low",0.957
same,normalized growth,"S. cerevisiae deletion strains, locus YJL187C, strain SWE1 (second series), active compounds read low",0.883
same,normalized growth,"S. cerevisiae deletion strains, locus YJR043C, strain POL32, active compounds read low",0.764 (active)
same,normalized growth,"S. cerevisiae deletion strains, locus YJR075W, strain HOC1, active compounds read low",0.877 (active)
same,normalized growth,"S. cerevisiae deletion strains, locus YKL009W, strain mrt4, active compounds read low",0.745 (active)
same,normalized growth,"S. cerevisiae deletion strains, locus YKL068W, active compounds read low",0.965
same,normalized growth,"S. cerevisiae deletion strains, locus YKL085W, strain MDH1 (second series), active compounds read low",0.958
same,normalized growth,"S. cerevisiae deletion strains, locus YKL085W, strain MDH1, active compounds read low",0.958
same,normalized growth,"S. cerevisiae deletion strains, locus YKR001C, strain vps1, active compounds read low",0.777 (active)
same,normalized growth,"S. cerevisiae deletion strains, locus YLR039C, strain RIC1, active compounds read low",0.944
same,normalized growth,"S. cerevisiae deletion strains, locus YLR058C, strain SHM2, active compounds read low",0.932
same,normalized growth,"S. cerevisiae deletion strains, locus YLR102C, strain apc9, active compounds read low",0.946
same,normalized growth,"S. cerevisiae deletion strains, locus YLR262C, strain YPT6, active compounds read low",0.971
same,normalized growth,"S. cerevisiae deletion strains, locus YLR268W, strain sec22, active compounds read low",0.888
same,normalized growth,"S. cerevisiae deletion strains, locus YLR330W, strain CHS5, active compounds read low",0.874 (active)
same,normalized growth,"S. cerevisiae deletion strains, locus YLR342W, strain FKS1 (second series), active compounds read low",0.661 (active)
same,normalized growth,"S. cerevisiae deletion strains, locus YLR371W, strain rom2, active compounds read low",0.951
same,normalized growth,"S. cerevisiae deletion strains, locus YLR418C, strain cdc73, active compounds read low",0.703 (active)
same,normalized growth,"S. cerevisiae deletion strains, locus YML016C, strain PPZ1, active compounds read low",0.958
same,normalized growth,"S. cerevisiae deletion strains, locus YML032C, strain rad52, active compounds read low",0.855 (active)
same,normalized growth,"S. cerevisiae deletion strains, locus YML124C, strain tub3, active compounds read low",0.96
same,normalized growth,"S. cerevisiae deletion strains, locus YMR078C, strain ctf18, active compounds read low",0.945
same,normalized growth,"S. cerevisiae deletion strains, locus YMR223W, strain ubp8, active compounds read low",0.9 (active)
same,normalized growth,"S. cerevisiae deletion strains, locus YMR263W, strain SAP30, active compounds read low",0.887 (active)
same,normalized growth,"S. cerevisiae deletion strains, locus YMR307W, strain GAS1, active compounds read low",0.743
same,normalized growth,"S. cerevisiae deletion strains, locus YNL067W, strain RPL9B, active compounds read low",0.862 (active)
same,normalized growth,"S. cerevisiae deletion strains, locus YNL153C, strain GIM3, active compounds read low",0.859 (active)
same,normalized growth,"S. cerevisiae deletion strains, locus YNL233W, strain BNI4, active compounds read low",0.806 (active)
same,normalized growth,"S. cerevisiae deletion strains, locus YNL250W, strain rad50, active compounds read low",0.932
same,normalized growth,"S. cerevisiae deletion strains, locus YNL271C, strain bni1, active compounds read low",0.889 (active)
same,normalized growth,"S. cerevisiae deletion strains, locus YNL298W, strain CLA4, active compounds read low",0.802 (active)
same,normalized growth,"S. cerevisiae deletion strains, locus YNL307C, strain MCK1, active compounds read low",0.51 (active)
same,normalized growth,"S. cerevisiae deletion strains, locus YNR052C, strain pop2, active compounds read low",0.884 (active)
same,normalized growth,"S. cerevisiae deletion strains, locus YOL012C, strain htz1",1.16
same,normalized growth,"S. cerevisiae deletion strains, locus YOL147C, strain pex11, active compounds read low",0.935
same,normalized growth,"S. cerevisiae deletion strains, locus YOR061W, strain CKA2, active compounds read low",0.91
same,normalized growth,"S. cerevisiae deletion strains, locus YOR069W, strain VPS5, active compounds read low",0.967
same,normalized growth,"S. cerevisiae deletion strains, locus YOR136W, strain idh2, active compounds read low",0.943
same,normalized growth,"S. cerevisiae deletion strains, locus YOR144C, strain elg1, active compounds read low",0.963
same,normalized growth,"S. cerevisiae deletion strains, locus YOR184W, strain ser1, active compounds read low",0.828 (active)
same,normalized growth,"S. cerevisiae deletion strains, locus YOR316C, strain cot1, active compounds read low",0.957
same,normalized growth,"S. cerevisiae deletion strains, locus YPL055C, strain LGE1, active compounds read low",0.755 (active)
same,normalized growth,"S. cerevisiae deletion strains, locus YPR119W, strain clb2, active compounds read low",0.957
same,normalized growth,"S. cerevisiae deletion strains, locus YPR141C, strain kar3, active compounds read low",0.952
same,normalized growth,"S. cerevisiae deletion strains, locus YPR163C, strain tif3, active compounds read low",0.769 (active)
same,normalized growth,"S. cerevisiae deletion strains, locus YPR167C, strain met16, active compounds read low",0.895 (active)
same,normalized growth,"S. cerevisiae deletion strains, strain wtn01, active compounds read low",0.887 (active)
same,normalized growth,"S. cerevisiae strains, strain wild type, active compounds read low",0.899 (active)
